# Screening results: PubChem, National Center for Advancing Translational Sciences (NCATS)
# The list is not random: actives were taken first. Their share in the collection is about 3.7%.
# TGFb SMAD3 inh: qHTS for Inhibitors of TGF-b; HepG2 CAGA-GFP TGF-b/SMAD3 reporter, GFP fluorescence, 18 h; TGF-beta stimulated, 500 pg/mL final; Potency, µM (series often up to 46.1 µM), inactives show top-dose activity, negative = inhibition, actives largely listed as inhibitors; actives 1.2% (n = 410,000); AID 588855, 2011; also: % is scaled to controls: 0 for no effect and ±100 for the full control effect; nearly all actives have a fitted effect of over 65% in size
#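 Read-out: total well GFP (ex488/em500-530) summed from mean per-cell fluorescence. Cells: HEPG2 CAGA-GFP, 1% FBS DMEM, 18 h at 37 degrees C with 500 pg/mL final TGF-beta. Unstimulated wells served as the full-inhibition control; stimulated DMSO wells = 0%.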
# GLP1R inv ag: qHTS of GLP-1 Receptor Inverse Agonists (Inhibition Mode) | Glucagon-like peptide 1 receptor (Homo sapiens), P43220 | HEK293 GLP-1R CRE-luciferase, luminescence, 24 h; GLP-1R form is constitutively active | Potency, µM (series often up to 38.3 µM), inactives show at the highest dose activity change, negative = inhibition, most hits filed as inhibitors | actives 1.6% (n = 410,000); also: % is scaled to controls: 0 for no effect and ±100 for the full control effect; nearly all actives have a fitted effect of over 55% in size
# Target sequence (P43220 whole entry, looked up): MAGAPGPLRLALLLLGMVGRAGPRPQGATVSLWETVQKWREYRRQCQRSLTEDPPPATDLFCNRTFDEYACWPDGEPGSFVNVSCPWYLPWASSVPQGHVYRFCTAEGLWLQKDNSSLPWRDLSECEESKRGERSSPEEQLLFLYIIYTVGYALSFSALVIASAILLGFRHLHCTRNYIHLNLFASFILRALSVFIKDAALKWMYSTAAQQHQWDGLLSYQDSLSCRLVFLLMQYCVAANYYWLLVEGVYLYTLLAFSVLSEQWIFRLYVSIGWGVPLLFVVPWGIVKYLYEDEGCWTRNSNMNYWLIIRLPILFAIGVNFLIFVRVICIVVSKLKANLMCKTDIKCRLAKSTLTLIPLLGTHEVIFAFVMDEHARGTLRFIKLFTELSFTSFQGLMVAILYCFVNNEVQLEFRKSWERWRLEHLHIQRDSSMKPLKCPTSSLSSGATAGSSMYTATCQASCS
#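 HEK293 cells stably co-expressing constitutively active GLP-1R and a cAMP-responsive luciferase reporter were seeded in DMEM with 10% Nu serum, given compounds after 12 h, and incubated 24 h at 37 deg C. Luminescence was then read.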
# S2 tox: Viability Counterscreen for Primary qHTS for Inhibitors of ATXN expression; S2 cells (HEK-293 line with an ATXN2-luciferase reporter) viability, CellTiter-Fluor protease fluorescence, 24 h; Potency, µM (top dose mostly 56.7 µM), actives largely listed as cytotoxic; actives 0.49% (n = 400,000); also: nearly all actives have a fitted effect of over 40% in size
# GLP-1R agonist: qHTS of GLP-1 Receptor Agonists; Glucagon-like peptide 1 receptor (Homo sapiens), P43220; HEK293 GLP-1R CRE-luciferase, luminescence, 4-6 h; cells express a hypersensitive GLP-1R form; Potency, µM (highest dose often 45.6 µM), inactives show at the highest dose activation, usual class: activators; actives 0.007% (n = 380,000); AID 624172, 2012; also: % of control where 0% means no effect
# HepG2 tox: qHTS for Inhibitors of TGF-b: Cytotox Counterscreen | HepG2 CAGA-GFP viability, ATP luminescence, 18 h | Potency, µM (top dose mostly 46.1 µM), inactives show top-dose activity change, negative = cytotoxicity, actives largely listed as cytotoxic | actives 0.76% (n = 410,000)
#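 CellTiter-Glo luminescence gave cytotoxicity after 18 hours at 37 degrees C. The cells were HepG2 CAGA-GFP in 1% FBS DMEM, stimulated with 500 pg/mL TGF-beta after compound addition. %Activity was normalised to no-cell wells (complete cell-killing) and DMSO (no toxicity), and curves were fitted and classified.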
# ATXN2 expr inh: Primary qHTS for Inhibitors of ATXN expression | HEK-293 ATXN2-luciferase reporter, luminescence, 24 h | actives 0.72% (n = 360,000) | Potency, µM (highest dose often 57 µM), for the others: at the top dose activity change, negative = inhibition, usual class: inhibitors | AID 1745845, 2022; also: % is scaled to controls: 0 for no effect and ±100 for the full control effect; nearly all actives have a fitted effect of over 55% in size
#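 ATXN2-luciferase reporter cells (luciferase flanked by upstream and downstream ATXN2 gene portions) were treated 24 h at 37 °C with compounds at up to 57 uM. SteadyGlo luminescence gave expression; GF-AFC fluorescence gave viability.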
# * = called active by the depositor; i = inactive; ? = inconclusive; / = no result given; [ ] = another dose, or the depositor's remark. Calls follow the shape of the dose curve; as a rule, active = well fitted curve in the direction sought with a large enough effect; inconclusive = small, poorly fitted or top-dose-only effect, or another doubt; inactive = no such curve, though single readings can be large; an effect the other way counts as inactive or inconclusive. Potency is read from the fitted curve at half-maximal effect.
SMILES,TGFb SMAD3 inh,GLP1R inv ag,S2 tox,GLP-1R agonist,HepG2 tox,ATXN2 expr inh
CC(C)OC(=O)c1c(NC(=O)c2cc3nc(-c4ccccc4)cc(C(F)(F)F)n3n2)sc2c1CCCC2,?,7%,/,/,1%,/
Cc1cccc(C)c1NC(=O)CN(C)C(C)C(=O)Nc1ccccc1-c1ccccc1 (stereo not drawn),-2%,-45%,i,-7%,-6%,-7%[11.3 µM]
NCCCn1c(C(=O)c2cc(Cl)c(N)c(Cl)c2)c2ccc(C(F)(F)F)cc2[n+]1[O-],-38%,?,?,0%,-54%,-30%
Cc1ccc2c(C(=O)CNc3nccs3)c[nH]c2c1,1%,/,/,/,-27%,/
CCCCCNCC(=O)Nc1cccc(C(=O)Nc2cccc(C(F)(F)F)c2)c1,?,6.3µM*,/,12%,-29%,?
Cc1ccc(S(=O)(=O)c2nc(-c3ccccc3Cl)oc2N2CCN(C)CC2)cc1,18%,10µM*,i,8%,-18%,-17%
CC1=NN(c2nc3ccccc3[nH]2)C(=O)/C1=C/N(C)C,8%,-9%,i,-2%,1.6µM*,?
COc1ccccc1CNC(=O)c1oc2ccc(S(=O)(=O)N3CCCCC3)cc2c1C,-15%,?,i,/,-17%,?
O=C(Nc1ccc2c(c1)OCCO2)c1cc2sccc2n1Cc1ccc(F)cc1,-14%,5.6µM*,?,-11%,-33%,13%
O=C(CSc1nc2ccccc2s1)N1c2ccccc2Sc2ccc(C(F)(F)F)cc21,-6%,5µM*,i,-4%,-10%,1%
CN(C)c1ccc(/C=C/c2nc3ccccc3o2)cc1,2%,/,/,/,-24%,/
Cc1ccc2nc(Nc3nc(-c4ccccc4)cc(=O)[nH]3)nc(C)c2c1,?,18%,i,-5%,3%,-25%
OCCNc1c2ccccc2nc2ccccc12,?,?,/,-7%,3%,19µM*
CC(O)COCC1OC2OC3C(COCC(C)O)OC(OC4C(COCC(C)O)OC(OC5C(COCC(C)O)OC(OC6C(COCC(C)O)OC(OC7C(COCC(C)O)OC(OC8C(COCC(C)O)OC(OC1C(OCC(C)O)C2OCC(C)O)C(OCC(C)O)C8OCC(C)O)C(OCC(C)O)C7OCC(C)O)C(OCC(C)O)C6OCC(C)O)C(OCC(C)O)C5OCC(C)O)C(OCC(C)O)C4OCC(C)O)C(OCC(C)O)C3OCC(C)O (stereo not drawn),-11%,/,/,/,-7%,/
COc1ccc(-c2cc3ccccc3n2CC(O)CN2CCN(CCO)CC2)cc1 (stereo not drawn),8%,10µM*,i,-1%,-18%,2%
CN1CCN(c2ccccc2NC(=O)c2ccc([N+](=O)[O-])o2)CC1,?,9%,?,-24%,2.5µM*,?
COc1ccc(OCc2cccc(C(=O)Nn3cc([N+](=O)[O-])cn3)c2)cc1,-19%,-49%,i,-16%,-3%,1µM*
CCN1CCN(c2ccc(NC(=O)c3ccc([N+](=O)[O-])o3)cc2Cl)CC1,?,6%,?,-3%,-6%,-11%
COC(=S)Nc1cccc(C(F)(F)F)c1,-1%,0%,i,8%,13%,2%
COc1ccc(Br)cc1/C=C/C(=O)Nc1ccc2ccccc2c1,?,-12%,?,-3%,-16%,6%
COc1ccc(S[C@@H](CCN2CC[C@H](C)CCC2=O)c2ccccc2)cc1,16µM*,10µM*,?,4%,4%,?
Cc1ccccc1-c1noc(-c2cc(C(C)C)[nH]n2)n1,?,?,/,/,-39%,/
Cc1ccnc2c1ccc1cccnc12,-23%,?,?,4%,-4%,?
CC(=O)Nc1ccc(C2=NNC(=Nc3cccc(S(=O)(=O)N(C)C)c3)SC2)cc1,10µM*,?,?,-4%,-23%,/
Cc1ccc(NC(=O)Cn2c(/C=C/c3ccccc3)nc3ccccc32)cc1C,-1%,10%,i,-5%,-29%,-20%
SMILES,TGFb SMAD3 inh,GLP1R inv ag,S2 tox,GLP-1R agonist,HepG2 tox,ATXN2 expr inh
CC1(C)CC2CC(C)(CN2C(=O)c2cc(-c3ccccc3)on2)C1 (stereo not drawn),-2%,2.8µM*,i,12%,-9%,-3%
O=C(Nc1ccc(F)cc1)[C@H](Cc1ccccc1)N1Cc2ccccc2C1=O,?,?,?,-1%,-5%,0%
COc1ccc(-c2ccc(F)cc2)cc1C1C2C=CCC(C)C2C(=O)N1Cc1ccccc1 (stereo not drawn),-8%,/,/,/,-1%,/
CN(C)CCCN(Cc1ccccc1)C(=S)Nc1cccc(C(F)(F)F)c1,?,?,?,17%,-67%,-23%
CCOc1ccc(NC(=O)c2nc(S(=O)(=O)Cc3ccc(C)cc3)ncc2Cl)cc1,?,/,/,/,13µM*,/
O=C(N/N=C/c1cc(Br)c(O)c(Br)c1O)c1ccc2c(c1)OCCO2,-27%,?,i,1%,-4%,?
CN(C)C1(CNC(=O)c2cccc(S(=O)(=O)NCc3ccccc3)c2)CCCCC1,-4%,?,i,2%,4%,-8%
CSc1ncccc1C(=O)NCC1Cc2cc(-c3cnccn3)ccc2O1 (stereo not drawn),/,/,i,/,/,/
CC1(Cc2ccccc2C#N)C(=O)Nc2ccc(OC(F)(F)F)cc21 (stereo not drawn),-16%,?,i,5%,-24%,-10%
Cc1ccc(NC(=O)CN(C)C(=O)c2cc(-c3cccs3)nn2-c2ccccc2)cc1,?,7.9µM*,i,4%,-8%,?
O=C(C[C@H]1C/C=C\CC[C@H](Cc2ccc(F)cc2)C(=O)O[C@@H](c2ccccc2)CNC1=O)N[C@H](CO)Cc1ccccc1,?,?,?,5%,-66%,0%
O=c1c2ccccc2sn1-c1cccc(Cl)c1,?,?,25µM*,-3%,-65%,-25%
CCN(c1ccccc1)S(=O)(=O)c1cc(C(=O)NCC(c2ccco2)N2CCCCC2)ccc1C (stereo not drawn),-26%,8.9µM*,i,-20%,-25%,-5%
CCOC(=O)/C=C1\CN(Cc2cc(OC)c(OC)c(OC)c2)S(=O)(=O)c2ccc(C(F)(F)F)cc21,8.9µM*,?,?,5%,-15%,?
CCN(CC#CCC(O)(c1ccccc1)C1CCCC1)C(C)C (stereo not drawn),3%,11µM*,i,-7%,-26%,-6%
CN(CC(=O)NCC(c1ccco1)N1CCCCC1)S(=O)(=O)c1ccc(Cl)cc1 (stereo not drawn),-3%,13µM*,i,15%,-22%,6%
